{"source": "the supplement of paper PMC11738630", "system": "Salmonella enterica serovar Typhimurium 14028s", "test": "approximate change in surviving CFU after surface colonization relative to water-only control (log10 CFU/mL change); higher = more surviving bacteria (less inhibition of surface colonization)", "conditions": "not stated (Biolog proprietary concentration), surface: plastic 96-well plate, 20-24 h at 25 °C", "data": [{"smiles": "OC1OC[C@@H](O)[C@@H](O)[C@@H]1O", "note": "(stereo partly drawn) [D-Arabinose]", "values": [{"measurement": "approximate change in surviving CFU (log10)", "setting": "Biolog plate: PM2, Biolog well: B5", "result": 0.408}]}, {"smiles": "OC[C@@H](O)C(O)[C@H](O)CO", "note": "[D-Arabitol]", "values": [{"measurement": "approximate change in surviving CFU (log10)", "setting": "Biolog plate: PM2, Biolog well: B6", "result": 1.37}]}, {"smiles": "C[C@@H](O)[C@H](O)[C@H](O)[C@@H](O)C=O", "note": "[D-Fucose]", "values": [{"measurement": "approximate change in surviving CFU (log10)", "setting": "Biolog plate: PM2, Biolog well: B11", "result": -0.408}]}, {"smiles": "OC[C@@H](O)[C@@H](O[C@H]1O[C@H](CO)[C@@H](O)[C@H](O)[C@H]1O)[C@H](O)[C@@H](O)CO", "note": "[Maltitol]", "values": [{"measurement": "approximate change in surviving CFU (log10)", "setting": "Biolog plate: PM2, Biolog well: C5", "result": 1.37}]}, {"smiles": "OC[C@H]1O[C@H](OC[C@H]2O[C@H](O[C@]3(CO)O[C@H](CO)[C@@H](O)[C@@H]3O)[C@H](O)[C@@H](O)[C@@H]2O)[C@H](O)[C@@H](O)[C@H]1O", "note": "[D-Raffinose]", "values": [{"measurement": "approximate change in surviving CFU (log10)", "setting": "Biolog plate: PM2, Biolog well: D1", "result": 0.494}]}, {"smiles": "OC[C@H]1O[C@H](OC[C@H]2O[C@H](OC[C@H]3O[C@H](O[C@]4(CO)O[C@H](CO)[C@@H](O)[C@@H]4O)[C@H](O)[C@@H](O)[C@@H]3O)[C@H](O)[C@@H](O)[C@H]2O)[C@H](O)[C@@H](O)[C@H]1O", "note": "[Stachyose]", "values": [{"measurement": "approximate change in surviving CFU (log10)", "setting": "Biolog plate: PM2, Biolog well: D5", "result": 1.37}]}, {"smiles": "O=C(CO)[C@@H](O)[C@@H](O)[C@H](O)CO", "note": "[D-Tagatose]", "values": [{"measurement": "approximate change in surviving CFU (log10)", "setting": "Biolog plate: PM2, Biolog well: D6", "result": 0.859}]}, {"smiles": "C/C(=C/C(=O)O)C(=O)O", "note": "[Citraconic Acid]", "values": [{"measurement": "approximate change in surviving CFU (log10)", "setting": "Biolog plate: PM2, Biolog well: E3", "result": 0.472}]}, {"smiles": "C[C@@H](O)CC(=O)O", "note": "[b-Hydroxy Butyric Acid]", "values": [{"measurement": "approximate change in surviving CFU (log10)", "setting": "Biolog plate: PM2, Biolog well: E8", "result": -0.215}]}, {"smiles": "O=C(O)[C@]1(O)C[C@@H](O)[C@@H](O)[C@H](O)C1", "note": "[Quinic Acid]", "values": [{"measurement": "approximate change in surviving CFU (log10)", "setting": "Biolog plate: PM2, Biolog well: F6", "result": 1.09}]}, {"smiles": "C[N+](C)(C)CC(O)CC(=O)[O-]", "note": "(racemic) [D,L-Carnitine]", "values": [{"measurement": "approximate change in surviving CFU (log10)", "setting": "Biolog plate: PM2, Biolog well: H5", "result": 0.365}]}, {"smiles": "NCC(O)c1ccc(O)cc1", "note": "(racemic) [D,L-Octopamine]", "values": [{"measurement": "approximate change in surviving CFU (log10)", "setting": "Biolog plate: PM2, Biolog well: H7", "result": 0.987}]}, {"smiles": "CC(=O)C(C)O", "note": "(stereo unspecified) [3-Hydroxy-2-Butanone]", "values": [{"measurement": "approximate change in surviving CFU (log10)", "setting": "Biolog plate: PM2, Biolog well: H12", "result": -0.15}]}, {"smiles": "N[C@@H](Cc1c[nH]c2ccccc12)C(=O)O", "note": "[L-Tryptophan]", "values": [{"measurement": "approximate change in surviving CFU (log10)", "setting": "Biolog plate: PM3, Biolog well: B12", "result": -1.05}]}, {"smiles": "NC(=O)C[C@@H](N)C(=O)O", "note": "[D-Asparagine]", "values": [{"measurement": "approximate change in surviving CFU (log10)", "setting": "Biolog plate: PM3, Biolog well: C4", "result": 0.644}]}, {"smiles": "CC(O)C(N)=O", "note": "(racemic) [D,L-Lactamide]", "values": [{"measurement": "approximate change in surviving CFU (log10)", "setting": "Biolog plate: PM3, Biolog well: E7", "result": -1.78}]}, {"smiles": "Nc1[nH]cnc2ncnc1-2", "note": "[Adenine]", "values": [{"measurement": "approximate change in surviving CFU (log10)", "setting": "Biolog plate: PM3, Biolog well: F2", "result": -0.515}]}, {"smiles": "O=c1cc[nH]c(=O)[nH]1", "note": "[Uracil]", "values": [{"measurement": "approximate change in surviving CFU (log10)", "setting": "Biolog plate: PM3, Biolog well: F10", "result": 1.14}]}, {"smiles": "Oc1nc(O)c2nc(O)[nH]c2n1", "values": [{"measurement": "approximate change in surviving CFU (log10)", "setting": "Biolog plate: PM3, Biolog well: G3", "result": 1.14}]}, {"smiles": "O=C1NC(=O)C(=O)C(=O)N1", "note": "[Alloxan]", "values": [{"measurement": "approximate change in surviving CFU (log10)", "setting": "Biolog plate: PM3, Biolog well: G4", "result": -3.16}]}, {"smiles": "C[C@H](N)C(=O)N[C@@H](CC(=O)O)C(=O)O", "values": [{"measurement": "approximate change in surviving CFU (log10)", "setting": "Biolog plate: PM3, Biolog well: H1", "result": 0.58}]}, {"smiles": "C[C@H](N)C(=O)N[C@@H](CCC(=O)O)C(=O)O", "values": [{"measurement": "approximate change in surviving CFU (log10)", "setting": "Biolog plate: PM3, Biolog well: H3", "result": 0.451}]}, {"smiles": "O=C(CO)[C@@H](O)[C@H](O)[C@@H](O)C(=O)O", "note": "[5-Keto-D-Gluconic Acid]", "values": [{"measurement": "approximate change in surviving CFU (log10)", "setting": "Biolog plate: PM2, Biolog well: E12", "result": 0.708}]}, {"smiles": "OCC(O)C(O)C(O)CO", "note": "(stereo unspecified) [Adonitol]", "values": [{"measurement": "approximate change in surviving CFU (log10)", "setting": "Biolog plate: PM1, Biolog well: E9", "result": 1.37}]}, {"smiles": "O=C(O)CC[C@@H](C(=O)O)N1C(=O)c2ccccc2C1=O", "note": "[N-Phthaloyl-L-Glutamic Acid]", "values": [{"measurement": "approximate change in surviving CFU (log10)", "setting": "Biolog plate: PM3, Biolog well: D2", "result": -0.343}]}, {"smiles": "O=C(O)Cc1cccc(O)c1", "note": "[m-Hydroxy Phenyl Acetic Acid]", "values": [{"measurement": "approximate change in surviving CFU (log10)", "setting": "Biolog plate: PM1, Biolog well: H3", "result": -1.31}]}, {"smiles": "NC(=O)NC1NC(=O)NC1=O", "note": "(stereo unspecified) [Allantoin]", "values": [{"measurement": "approximate change in surviving CFU (log10)", "setting": "Biolog plate: PM3, Biolog well: G5", "result": 0.258}]}, {"smiles": "O=C(O)C[C@@H](O)C(=O)O", "note": "[D-Malic Acid]", "values": [{"measurement": "approximate change in surviving CFU (log10)", "setting": "Biolog plate: PM1, Biolog well: G11", "result": 1.05}]}, {"smiles": "OC[C@H]1O[C@H](O[C@H]2O[C@H](CO)[C@@H](O)[C@H](O)[C@H]2O)[C@H](O)[C@@H](O)[C@@H]1O", "note": "[D-Trehalose]", "values": [{"measurement": "approximate change in surviving CFU (log10)", "setting": "Biolog plate: PM1, Biolog well: A10", "result": 1.59}]}, {"smiles": "N[C@@H](CS)C(=O)O", "note": "[L-Cysteine]", "values": [{"measurement": "approximate change in surviving CFU (log10)", "setting": "Biolog plate: PM3, Biolog well: A11", "result": 0.88}]}, {"smiles": "CSCC[C@H](N)C(=O)N[C@@H](C)C(=O)O", "values": [{"measurement": "approximate change in surviving CFU (log10)", "setting": "Biolog plate: PM3, Biolog well: H12", "result": 0.0214}]}, {"smiles": "OC[C@H]1O[C@@H]2O[C@H]3[C@H](O)[C@@H](O)[C@@H](O[C@H]4[C@H](O)[C@@H](O)[C@@H](O[C@H]5[C@H](O)[C@@H](O)[C@@H](O[C@H]6[C@H](O)[C@@H](O)[C@@H](O[C@H]7[C@H](O)[C@@H](O)[C@@H](O[C@H]8[C@H](O)[C@@H](O)[C@@H](O[C@H]1[C@H](O)[C@H]2O)O[C@@H]8CO)O[C@@H]7CO)O[C@@H]6CO)O[C@@H]5CO)O[C@@H]4CO)O[C@@H]3CO", "note": "[b-Cyclodextrin]", "values": [{"measurement": "approximate change in surviving CFU (log10)", "setting": "Biolog plate: PM2, Biolog well: A4", "result": 1.01}]}, {"smiles": "OCC1OC(OC2C(CO)OC(O)C(O)C2O)C(O)C(O)C1O", "note": "[D-Cellobiose]", "values": [{"measurement": "approximate change in surviving CFU (log10)", "setting": "Biolog plate: PM1, Biolog well: F11", "result": 1.2}]}, {"smiles": "CO[C@@H]1O[C@H](CO)[C@@H](O)[C@H](O)[C@H]1O", "note": "[b-Methyl-D-Glucoside]", "values": [{"measurement": "approximate change in surviving CFU (log10)", "setting": "Biolog plate: PM2, Biolog well: C7", "result": 1.33}]}, {"smiles": "O=C[C@H](O)[C@@H](O)[C@H](O)[C@H](O)COP(=O)(O)O", "note": "[D-Glucose-6-Phosphate]", "values": [{"measurement": "approximate change in surviving CFU (log10)", "setting": "Biolog plate: PM1, Biolog well: C1", "result": 1.22}]}, {"smiles": "CC(O)C(C)O", "note": "(stereo unspecified) [2,3-Butanediol]", "values": [{"measurement": "approximate change in surviving CFU (log10)", "setting": "Biolog plate: PM2, Biolog well: H10", "result": -0.708}]}, {"smiles": "CO[C@H]1O[C@H](CO)[C@H](O)[C@H](O)[C@H]1O", "note": "[a-Methyl-D-Galactoside]", "values": [{"measurement": "approximate change in surviving CFU (log10)", "setting": "Biolog plate: PM1, Biolog well: D8", "result": 1.72}]}, {"smiles": "COC(=O)CCC(=O)O", "note": "[Mono Methyl Succinate]", "values": [{"measurement": "approximate change in surviving CFU (log10)", "setting": "Biolog plate: PM1, Biolog well: G9", "result": -1.74}]}, {"smiles": "Nc1nc2[nH]cnc2c(=O)[nH]1", "note": "[Guanine]", "values": [{"measurement": "approximate change in surviving CFU (log10)", "setting": "Biolog plate: PM3, Biolog well: F6", "result": -2.83}]}, {"smiles": "OC[C@@H](O)[C@@H](O[C@@H]1O[C@H](CO)[C@H](O)[C@H](O)[C@H]1O)[C@H](O)[C@@H](O)CO", "note": "[Lactitol]", "values": [{"measurement": "approximate change in surviving CFU (log10)", "setting": "Biolog plate: PM2, Biolog well: C3", "result": 1.05}]}, {"smiles": "OC[C@H]1OC(O)[C@@H](O)[C@@H](O)[C@@H]1O", "note": "(stereo partly drawn) [D-Mannose]", "values": [{"measurement": "approximate change in surviving CFU (log10)", "setting": "Biolog plate: PM1, Biolog well: A11", "result": 1.93}]}, {"smiles": "CO[C@H]1O[C@H](CO)[C@@H](O)[C@H](O)[C@@H]1O", "note": "[a-Methyl-D-Mannoside]", "values": [{"measurement": "approximate change in surviving CFU (log10)", "setting": "Biolog plate: PM2, Biolog well: C10", "result": 0.0215}]}, {"smiles": "CC(=O)N[C@@H]1C(O)O[C@H](CO)[C@@H](O)[C@@H]1O", "note": "(stereo partly drawn) [N-Acetyl-D-Mannosamine]", "values": [{"measurement": "approximate change in surviving CFU (log10)", "setting": "Biolog plate: PM3, Biolog well: F1", "result": 0.15}]}, {"smiles": "NC(=O)NCCC[C@H](N)C(=O)O", "note": "[L-Citrulline]", "values": [{"measurement": "approximate change in surviving CFU (log10)", "setting": "Biolog plate: PM3, Biolog well: C10", "result": 0.665}]}, {"smiles": "NCCc1ccccc1", "note": "[B-Phenylethyl-amine]", "values": [{"measurement": "approximate change in surviving CFU (log10)", "setting": "Biolog plate: PM3, Biolog well: E2", "result": -0.129}]}, {"smiles": "O=C(O)[C@H](O)[C@@H](O)[C@H](O)[C@H](O)CO[C@H]1O[C@H](CO)[C@H](O)[C@H](O)[C@H]1O", "note": "[Melibionic Acid]", "values": [{"measurement": "approximate change in surviving CFU (log10)", "setting": "Biolog plate: PM2, Biolog well: F3", "result": 0.3}]}]}
